High-throughput results from PubChem BioAssay.
PMP22 txn = modulates PMP22 transcription in S16 Schwann cells; S16 Pmp22-F2sN Schwann cells, FLuc/NLuc coincidence luminescence, 24 h; Potency, µM (titrated, usually from 57.5 µM), actives largely listed as inhibitors; hit rate 2% among 43,000; AID 1508649; active = clear falling dose curves in both reporters; inconclusive = both reporters move, but less clearly or upward; inactive = either reporter flat; the % is the NLuc reporter signal
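Reporter cells (S16 Pmp22-F2sN, 500–1,000 per well) exposed to compounds for 24 h, 37C, 5% CO2; lysis with FLuc read after 10 min, then Stop&Glo and NLuc read after 10 min.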
p53null 39C kill = kills p53 null cells at the nonpermissive temperature. H1299 p53-null (neo) cells, 39C, ATPlite viability, 24 h. hit rate 0.97% among 55,000. AID 904. Potency, µM (highest dose often 46.1 µM), most hits filed as cytotoxic; note: nearly all actives have a fitted effect of over 50% in size
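H1299 lung cancer cells, p53-null (H1299-neo) or expressing p53 A138V (H1299-p53A138V), were plated overnight at 37C, then exposed to compounds at up to 46 uM for 24 hr at 39C. Viability was read by ATP-based luminescence.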
OvCa metastasis = inhibitors of ovarian cancer cell adhesion and invasion in omental model; hit rate 0.1% among 46,000; Potency, µM (titrated, usually from 45.8 µM), actives largely listed as inhibitors; SKOV3ip1-GFP adhesion/invasion on 3D omental model, fluorescence; note: nearly all actives have a fitted effect of over 65% in size
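Adhesion/invasion was scored as fixed GFP-labeled SKOV3ip1 cell counts (488/509 nm), normalized to DMSO and tomatine controls. Cancer cells in serum-free medium, with four compound doses (0.36-46 umol/L), sat 2 hr at RT then 16 hr at 37 C on a 48 hr fibroblast/mesothelial/ECM culture.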
pS6 MEF inh = inhibitors of mTORC1 signaling in Tsc2-/- p53-/- MEF cells. Tsc2-/- p53-/- MEF, phospho-rpS6 immunofluorescence/PI, 24 h. Potency, µM (titrated, usually from 38.3 µM), usual class: inhibitors. hit rate 0.78% among 44,000. AID 493208; note: nearly all actives have a fitted effect of over 50% in size
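Immunofluorescence of rpS6 phosphorylation in Tsc2-/-, p53-/- MEFs after 24 h compound exposure, normalized to propidium iodide signal. Activity is expressed as % positive cells, thresholded with 7.5 nM rapamycin.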
p53null 32C tox = p53 null cell cytotoxicity, permissive temperature; H1299-neo p53 null cells, ATP luminescence, 24 h, 32C; Potency, µM (doses to about 46.1 µM), actives largely listed as cytotoxic; hit rate 0.62% among 55,000; note: nearly all actives have a fitted effect of over 55% in size
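Overnight 37C seeding (600 cells/well) of H1299-neo preceded a 24 hr, 32C exposure to compounds up to 46 uM. ATP levels, read by luminescence after 20 min at RT, indicated surviving cells.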
S16 viability = S16 Schwann cell cytotoxicity. S16 Pmp22-F2sN Schwann cells viability, CellTiter-Glo, 24 h. Potency, µM (titrated, usually from 57.5 µM), actives largely listed as cytotoxic. hit rate 0.48% among 43,000. AID 1508642; note: nearly all actives have a fitted effect of over 65% in size
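Luminescence from CellTiter-Glo, read by CCD camera after a 15 min room-temperature incubation, served as the viability signal. Reporter Schwann cells (S16 Pmp22-F2sN) had been treated with pin-transferred compounds for 24 h at 37C.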
NLuc sat counter = counter-screen for PMP22 expression modulators: NanoLuc inhibition, saturating substrate. Potency, µM (top dose mostly 57.5 µM), hits mostly inhibitors. shares compounds with PMP22 txn. hit rate 4% among 690. Secreted NLuc enzyme (filtered S16 cell medium), Nano-Glo luminescence
NLuc Km counter = inhibits NanoLuc under Km conditions, PMP22 counter-screen | Potency, µM (titrated, usually from 57.5 µM), usual class: inhibitors | shares compounds with PMP22 txn | AID 1508639 | hit rate 5% among 690 | secreted NLuc enzyme, coelenterazine luminescence, Km conditions
FLuc ctr PMP22 = counter-screen for PMP22 expression modulators: firefly luciferase inhibition; Potency, µM (titrated, usually from 57.5 µM), most hits filed as inhibitors; shares compounds with PMP22 txn; purified P. pyralis FLuc, luminescence, 10 min; AID 1508640; 690 tested, under 10 active
Target sequence (P08659 whole entry, looked up): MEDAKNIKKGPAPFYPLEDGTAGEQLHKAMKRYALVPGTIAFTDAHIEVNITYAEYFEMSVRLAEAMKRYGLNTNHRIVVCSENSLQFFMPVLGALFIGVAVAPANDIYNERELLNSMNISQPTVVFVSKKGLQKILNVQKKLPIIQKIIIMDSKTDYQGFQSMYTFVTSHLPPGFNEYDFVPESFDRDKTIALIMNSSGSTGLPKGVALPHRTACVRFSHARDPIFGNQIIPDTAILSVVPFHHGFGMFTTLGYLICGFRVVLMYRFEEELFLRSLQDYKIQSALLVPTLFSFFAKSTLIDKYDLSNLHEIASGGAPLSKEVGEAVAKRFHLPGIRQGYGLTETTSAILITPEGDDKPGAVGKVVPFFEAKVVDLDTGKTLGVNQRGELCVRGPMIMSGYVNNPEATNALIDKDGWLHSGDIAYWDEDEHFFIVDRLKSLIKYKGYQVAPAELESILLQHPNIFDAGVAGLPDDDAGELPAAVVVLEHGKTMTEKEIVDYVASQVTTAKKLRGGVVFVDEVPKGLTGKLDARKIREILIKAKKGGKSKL
S16 viab conf = confirmation of cytotoxicity in S16 Pmp22-F2sN Schwann cells (luciferase reporters placed in the Pmp22 gene); shares compounds with PMP22 txn; S16 Schwann cells viability, CellTiter-Glo ATP luminescence, 24 h; Potency, µM (titrated, usually from 57.5 µM), usual class: cytotoxic; hit rate 7% among 690; AID 1508641
PMP22 txn conf = PMP22 transcription modulation, confirmatory; shares compounds with PMP22 txn; S16 Schwann cells Pmp22-F2sN, dual luciferase, 24 h; Potency, µM (top dose mostly 57.5 µM), most hits filed as inhibitors; hit rate 22% among 690; active = clear falling dose curves in both reporters; inconclusive = both reporters move, but less clearly or upward; inactive = either reporter flat; the % is the FLuc reporter signal
PMP22 prot conf = rat PMP22 protein level modulation, confirmatory; shares compounds with PMP22 txn; S16 Schwann cells Pmp22-HiBiT, luminescence, 48 h; Potency, µM (top dose mostly 27.9 µM), hits mostly inhibitors; 95 tested, under 10 active
A number is an active result; n = inactive; u = inconclusive; x = not tested or not shown. Rows were chosen to be rich in hits. Some 3% of all compounds tested hit in one or more screens of this group. Unless noted, calls come from the whole dose curve; as a rule, active = well fitted curve in the direction sought with a large enough effect; inconclusive = small, poorly fitted or top-dose-only effect, or another doubt; inactive = no such curve, though single readings can be large; an effect the other way counts as inactive or inconclusive.

SMILES | PMP22 txn | p53null 39C kill | OvCa metastasis | pS6 MEF inh | p53null 32C tox | S16 viability | NLuc sat counter | NLuc Km counter | FLuc ctr PMP22 | S16 viab conf | PMP22 txn conf | others
CCN(C(=O)c1cc2c(s1)-c1ccccc1OC2)c1cccc(C(F)(F)F)c1 | 20µM | n | n | n | n | n | u | n | n | u | n
CC(=O)N(Cc1cccnc1)c1nc2ccc(F)cc2s1 | n | n | n | n | n | n | x | x | x | x | x
Cn1cc(C=C2C(=O)Nc3cccnc32)c2ccccc21 | x | x | n | x | x | x | x | x | x | x | x
Cc1c(/C=C(\C#N)C(=O)Nc2cccc(Cl)c2)c2ccccc2n1Cc1ccccc1Cl | u | n | n | n | n | n | n | n | n | n | n
Cc1cc(S(=O)(=O)Nc2ccc(O)c(Sc3nc4ccccc4s3)c2)ccc1Cl | u | n | n | n | n | u | x | x | x | x | x
Cc1ccc(OCCCn2c(CCNC(=O)C3CCCCC3)nc3ccccc32)c(C)c1 | n | n | n | n | n | u | x | x | x | x | x
O=S(=O)(Nc1cccc(Cl)c1)c1ccc2[nH]c3c(c2c1)CCCCCC3 | u | u | n | n | 10µM | u | x | x | x | x | x
CCC(C)NC(=O)c1cn(CC)c2ccc(S(=O)(=O)N3CCc4ccccc4C3)cc2c1=O (configuration not stated) | 17µM | n | n | n | n | n | n | n | n | n | n
O=C(Cn1ncc2c([nH]c3ccccc32)c1=O)Nc1cccc(C(F)(F)F)c1 | 20µM | n | n | n | n | n | n | n | n | n | n
CCn1cc(C(=O)NCCc2ccc(OC)c(OC)c2)c(=O)c2cc(S(=O)(=O)N3CCCCCC3)ccc21 | u | n | n | n | n | u | u | u | n | n | n
COc1ccc(Cn2c(SCC(=O)N(C)Cc3ccccc3)nc3ccccc32)cc1 | 20µM | n | n | n | n | n | u | u | u | n | n
N[C@@H](CC(=O)N1CCn2c(nnc2C(F)(F)F)C1)Cc1cc(F)c(F)cc1F | x | x | n | x | x | x | x | x | x | x | x
COc1ccc(Cl)cc1NC(=O)CCS(=O)(=O)c1nc(-c2cccs2)cc(C(F)(F)F)n1 | 10µM | u | u | n | n | u | u | u | n | u | 8.9µM
